Experimental data taken from the supplement of paper PMC11172423.
Unmarked numbers belong to inactive results.

The compounds below were run on Madurella mycetomatis MM55 (assay: growth relative to untreated control; higher = less inhibition, active = 20 or less). Conditions: 100 µM.
Outline: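 Hyphal fragments of M. mycetomatis MM55 or F. senegalensis CBS197.79 were suspended in colourless RPMI 1640 with L-glutamine and MOPS at 68–72% transmission at 660 nm. They were exposed in 96-well plates to compound at 100 or 25 µM for 7 days at 37 °C. Viability was read with MTS (2 h, 490 nm) or resazurin (600 nm). Growth is metabolic activity relative to the untreated growth control, both corrected with a medium-plus-dye blank.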

Question: `CCOc1cc(C(C)(C)C)ccc1C1=N[C@@](C)(c2ccc(Cl)cc2)[C@@](C)(c2ccc(Cl)cc2)N1C(=O)N1CCN(CCCS(C)(=O)=O)CC1` was tested. Which growth did it give?
Answer: 99.8%

Question: Which growth does the source give for `C=CC[C@@H]1/C=C(\C)C[C@H](C)C[C@H](OC)[C@H]2O[C@@](O)(C(=O)C(=O)N3CCCC[C@H]3C(=O)O[C@H](/C(C)=C/[C@@H]3CC[C@@H](O)[C@@H](OC)C3)[C@H](C)[C@@H](O)CC1=O)[C@H](C)C[C@@H]2OC` here?
Answer: 48.1%

Question: Which growth does the source give for `CC(C)Oc1ccc(-c2nc(-c3cccc4c3CC[C@@H]4NCCO)no2)cc1C#N` here?
Answer: 3.42% (active)

Question: With `S=C(NCc1ccc2c(c1)OCO2)N1CCN(c2ncnc3c2oc2ccccc23)CC1` as the compound, how does the growth read?
Answer: 77.9%

Question: `CCOc1ccc(-c2nc(NC(=O)Cc3cccc(OC)c3)sc2C)cc1` was tested. Which growth did it give?
Answer: 83.1%

Question: For `CO/C=C(/C(=O)OC)c1ccccc1COc1c(C)c(-c2ccc(C)cc2C)nn1C`, which growth is on record?
Answer: 10.3% (active)

Question: For `O=C(NCCN1CCCC1)c1ccc(Nc2nccc(-c3ccc(Cl)cc3)n2)cc1`, which growth is on record?
Answer: 5.82% (active)

Question: `O[C@@H](c1cc(C(F)(F)F)nc2c(C(F)(F)F)cccc12)[C@H]1CCCCN1` was tested. Which growth did it give?
Answer: 4.2% (active)

Question: Which growth does the source give for `N=C(N)Nc1ccc(C(=O)Oc2ccc3cc(C(=N)N)ccc3c2)cc1` here?
Answer: 72.3%

Question: `Cc1nc(NCc2ccc(F)cc2)nc(NCC(C)(C)C)c1C` was tested. Which growth did it give?
Answer: 5.94% (active)

Question: `CC(C)Nc1cccnc1N1CCN(C(=O)c2cc3cc(NS(C)(=O)=O)ccc3[nH]2)CC1` was tested. Which growth did it give?
Answer: 96.3%

Question: Which growth does the source give for `CC(C)(C)Nc1ncc2nc(Nc3cccc(C(F)(F)F)c3)n(CC3CCNC3)c2n1` (configuration not stated) here?
Answer: 3.65% (active)
